# Pf Dd2 growth = Plasmodium falciparum Dd2 growth inhibition. P. falciparum Dd2 growth, SYBR Green, 72 h. Potency, µM (doses to about 28.9 µM), for the others: top-dose activity, negative = inhibition, usual class: inhibitors. actives 4.3% (n = 120,000); active = well fitted inhibition curve with a large enough effect;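 note: plate controls were DMSO vehicle for no effect and reference drug for full effect; nearly all actives have a fitted effect of over 65% in size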
#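 Infected erythrocytes (Dd2, 0.3% parasitemia, 2.5% hematocrit final) are added to compound in RPMI-1640/Albumax II medium, grown 72 h at 37C in low oxygen, then lysed with saponin/Triton-X containing SYBR Green and read by fluorescence.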
# * = called active by the depositor; i = inactive; [ ] = another dose, or the depositor's remark. This excerpt belongs to a sample that is enriched for hits. Potency is the fitted concentration of half-maximal effect.
SMILES,Pf Dd2 growth
O=C(c1cccc(OC2CN(C3CCN(Cc4ccccc4)CC3)C2)c1)N1CCOCC1,i
COc1cccc(CN2Cc3cc(NC(=O)c4cccs4)ccc3OCC2=O)c1,i
COc1cc(NC(=O)Cn2c(-c3ccc(F)cc3)nc(C)c(CCO)c2=O)cc(OC)c1,11.2µM*
O=C(NC1CC1)[C@@H]1CN(Cc2ccncc2F)C[C@H]1CO,-0.5%
CN(C)C(=O)C1CN(C(=O)c2ccc(C#N)cc2)CC12CCOCC2 (stereo not drawn),15.9%
O=C1CCN(C(=O)C2CCN(C(=O)COc3ccccc3)CC2)CCCCCCN1,-2.4%
O=C(NC1(CN2CCOCC2)CCCC1)c1ccc(C2CCCNC2)cc1 (stereo not drawn),-10.8%
CSc1cccc(NC(=O)Cn2nc3n(c2=O)CCCCC3)c1,19.8%
CN1C(=O)C2(CCN(C(=O)C3CCCC3)CC2)c2ccccc21,12.7%
Cc1cc(NC(=O)CCS(=O)(=O)c2cc3c4c(c2)CCN4C(=O)CC3)ccc1Br,15.0%
Cc1nc2c(c(-c3ccc(Cl)cc3)n1)CCN(C(=O)c1ccccc1)CC2,-16.8%
O=C1CC2CCN(Cc3coc(-c4ccccc4)n3)CC2CCN1 (stereo not drawn),0.4%
O=C(CN1CCSc2ccccc21)N1CCN(c2cccc(Cl)c2)CC1,32.7%
Cc1ccc(C)c(N2CCN(C(=O)c3cccn4c(=O)c5ccccc5nc34)CC2)c1,12.6µM*
OC1(CN2CCN(c3nccs3)CC2)CCCNC1 (stereo not drawn),-3.7%
COc1cccc(CC(=O)N2CCc3nn(Cc4ccccc4)c(=O)n3CC2)c1,i
CC(C)c1ccc(-c2noc(SCC(=O)N3CCCCC3C)n2)cc1 (stereo not drawn),2.24µM*
Cn1ncc(C(=O)N2CCN(c3ccccc3)CC2)c1C1CCN(C(=O)OC(C)(C)C)CC1,i
CCc1ccc(C(=O)N2CCCC(c3noc(-c4cc5c(=O)[nH]c(C)cn5n4)n3)C2)cc1 (stereo not drawn),0.891µM*
Cc1ccc(C)c(NC(=O)Cn2c(-c3ccc(F)cc3)nc(C)c(CCO)c2=O)c1,2.6%
COc1ccc(C[C@H](NC(=O)C2=C[C@@H](NC(=O)CSCC(=O)O)[C@@H](O)[C@H](O)C2)C(N)=O)cc1,16.7%
COc1ccc(-c2nc(C3CC3)nc3c2CCN(Cc2ccc(C#N)cc2)CC3)cc1,7.94µM*
COc1ccc2cc(C(=O)N3CC(N(Cc4cccnc4)S(C)(=O)=O)C3)[nH]c2c1,-17.3%
Cc1cnc(C)c(-c2cc(O)c3c(c2)CN(C(=O)c2ccncn2)CCO3)n1,-14.3%
CC(C)N[C@H]1C[C@@H](Cc2cc(COc3ccccc3)on2)C1(C)C,11.2µM*
SMILES,Pf Dd2 growth
CCOC(=O)c1[nH]c2c(c1Cc1ccccc1)C(=O)CC(c1ccc(OC)cc1)C2 (stereo not drawn),11.2µM*
CC1=C[C@@H](CNC(=O)c2cnccn2)[C@H](C(C)C)C[C@H]1Cc1nnc(-c2ccccc2F)o1,-5.7%
COc1ccc(OC)c(NC(=O)c2ccc3c(Cl)c4c(nc3c2)CCCC4)c1,-5.1%
O=C(CCc1cc2n(n1)CCCNC2)Nc1ccc(-n2cncn2)cc1,-2.4%
Cc1noc(C)c1CC(=O)N1CCC2(CC1)CC(N(Cc1ccccc1)C1CC1)CCO2 (stereo not drawn),i
CCCn1cc(S(=O)(=O)c2ccc(C)c(C)c2)c(=O)c2cc(F)c(N3CCCCC3)cc21,1.4%
COc1ccc(N2CC(NC(=O)c3ccc(S(=O)(=O)N4CCCCC4)cc3)CC2=O)cc1OC (stereo not drawn),i
CCN(CC)Cc1cnc2c(C(=O)NCCc3cnccn3)cnn2c1,-6.4%
O=C(c1cccc(Cl)c1)N1CC(CNc2cccnc2)C2(C1)CN(c1ccccc1)C2 (stereo not drawn),12.6µM*
CCOc1ccccc1NC(=O)c1c(NC(=O)COc2ccc(Cl)cc2)sc2c1CCCCC2,i
CCOC(=O)c1cc(OC(=O)c2ccc(OC)cc2)n(-c2ccccc2)n1,-10.4%
O=C(c1ccccc1)N1CC2(CCCCN2Cc2cccnc2)Cc2ccccc21 (stereo not drawn),10µM*
Cc1ccc(Oc2c(C(F)(F)F)oc3c(CN4CCCCC4C)c(O)ccc3c2=O)cc1 (stereo not drawn),-29.5%
Cc1ccccc1-c1cc(C(=O)NCC[S+](C)(=O)[O-])c2c(c1)N(C)CCO2,i
O=C(NCc1nnc2ccc(-c3ccc(F)cc3)nn12)c1cccc(C(F)(F)F)c1,i
CCCOCCN1CCN(c2nc(CCN)nc3ccccc23)CC1,-11.4%
CC(=O)N1CCc2cc(Br)cc(S(=O)(=O)N3CCC(C(=O)Nc4ccc(C(C)C)cc4)CC3)c21,10µM*
CCOCC(=O)N1C[C@@H](Oc2ccccc2)C[C@H]1C(=O)N1CCOCC1,13.7%
C[C@@H](NC(=O)Cc1ccccc1)c1onc(-c2cccnc2)c1C(=O)O,18.7%[44.1 µM]
Cc1ccc(C(=O)Nc2ccc(F)cc2)cc1S(=O)(=O)N1CCCCCC1,-37.4%
O=C1NCCCCCCN(Cc2ccncc2)[C@@H]2CN(S(=O)(=O)c3cccnc3)CC[C@@H]12,-2.1%
CCn1nccc1C(=O)N1CCCC(COc2ccccc2C(=O)NC(C)C)C1 (stereo not drawn),-0.7%
COc1ccc(-c2nn(-c3ccccc3)cc2CN2CCN3CCCC3C2)c(F)c1 (stereo not drawn),7.08µM*
CCC1(O)CCC12CCN(C(=O)CC(C)C)CC2 (stereo not drawn),-22.0%
Cc1ccc(CCNC(=O)c2cc3c(-c4ccccc4F)nn(C)c3s2)cc1,19.1%
SMILES,Pf Dd2 growth
O=C(NC1CCN(c2ccc(F)cc2)C1=O)c1ccc(Cl)s1 (stereo not drawn),i
O=C(NC1CCCCC1)O[C@@H]1CO[C@H]2[C@@H]1OC[C@@H]2n1nnnc1Sc1ccccc1,i
O=C(c1cc2c(Cl)nc3ccccc3c2s1)N1CCCCC1,11.5%
COCc1nc(C2CCCN(C(=O)c3ccc(C)cc3)C2)no1 (stereo not drawn),38.9%
COC(=O)c1ccc(NC(=O)c2c(NCc3ccc(OC)c(OC)c3)sc3c2CCCC3)cc1,11.2µM*
CC(C)c1ccc(C(=O)N2CCC(N3C(=O)CCC3C(=O)NCc3ccccc3)CC2)cc1 (stereo not drawn),-21.6%
CCC(=O)N1CCc2oc(C)c(C(=O)N(C)C)c2C1,i
CC(=O)N1CCC(C(=O)NC[C@@H]2C=C(C)[C@H](CC(=O)N(C)Cc3ccccc3)C[C@H]2C(C)C)CC1,-3.5%
CCN(CC)C(=O)Cn1ccn2nc(-c3ccccc3)c(CO)c2c1=O,-60.7%
O=C(NCc1cnccn1)c1ccc(-c2ncc3cnc(C4=CCOCC4)cn23)cc1,i
COc1cccc(N2CC(C(=O)NCc3cccc(F)c3)NC2=O)c1 (stereo not drawn),-16.2%[44.1 µM]
O=C(CC1=CCCCC1)N1CCC(C2CCNC2)CC1 (stereo not drawn),1.9%
O=C(NCc1cccc(Br)c1)C1CCN(c2cnc3nccnc3c2)CC1,i
Cc1cccc(-c2nc(Cn3c(-c4ccccc4)nc(C)c(CCO)c3=O)c(C)o2)c1,-3.1%
Cc1ccc2c(c1)C(c1ccccc1)N(C(=O)c1ccc(S(=O)(=O)N3CCCC3)cc1)CC(=O)N2 (stereo not drawn),-21.5%
CCN1C(=O)CCN(C(=O)c2cnc(C)cn2)CC12CCOCC2,21.6%
O=C(c1ccc(C2CCCNC2)cc1)N1CCC(Oc2cccc(F)c2)CC1 (stereo not drawn),12.6µM*
CSc1ncc(C(=O)N2CCN(c3cc(C)ccc3C)CC2)c(C)n1,15.6%
Cc1cc(NC(=O)c2ccc3c(c2)N(C)C2CCCCCN2C3=O)ccc1Cl (stereo not drawn),i
CCNc1cc(N2CCN(C3CCCCC3)CC2)c2noc3c2c1C(=O)c1ccccc1-3,5.01µM*
